{
  "source": "ChEMBL document CHEMBL1157539",
  "about": "“Thousands of chemical starting points for antimalarial lead identification” (Nature, 2010)",
  "note": "Whole data set: some 13,000 compounds, median “IFI” near 4, cut for the highest 2% near 17. Many of the other results were omitted from the sample, so the highest values are more common in it than they were.",
  "data": [
    {"assay": "GSK_TCMDC: Inhibition Frequency Index (IFI). The number of non-kinase HTS assays where a compound showed > 50 % inhibition, expressed as a percentage of the number of such assays in which the compound was tested", "format": "functional", "units": {"IFI": "%"}, "values": [
      {"compound": "COc1ccc(CNCc2ccc(-c3cccc(-c4nc5cc(C(F)(F)F)ccc5[nH]4)c3)cc2)cc1", "IFI": 14.3},
      {"compound": "COC(=O)c1cccc(CNCc2ccc(-c3ccc(-c4nc5cc(C(F)(F)F)ccc5[nH]4)s3)cc2)c1", "IFI": 11.5},
      {"compound": "COc1ccc(N2CCN(CCCCNC(=O)c3ccc(NC(=O)c4cc(C(F)(F)F)cc(C(F)(F)F)c4)cc3)CC2)cc1OC", "IFI": 3.51},
      {"compound": "CCN(CC)CCN(Cc1ccc(-c2ccc(C(F)(F)F)cc2)cc1)C(=O)Cn1c(CCc2cc(F)c(F)c(F)c2)nc(=O)c2ccccc21", "IFI": 6.67},
      {"compound": "Cc1c(CN2CCCCC2)cccc1OCCCNc1nc(NCCc2ccc(O)cc2)nc(N2CCNCC2)n1", "IFI": 7.58},
      {"compound": "COc1ccc(Cn2c(Nc3cccc(C(F)(F)F)c3)nc3cc(C(=O)NCCCN(C)C)ccc32)cc1Cl", "IFI": 2.14},
      {"compound": "Oc1ccc(-c2cc(COc3ccccc3C(F)(F)F)c(C3=CCNCC3)cc2COc2ccccc2C(F)(F)F)cc1", "IFI": 17.3},
      {"compound": "CC1(CCc2ccccc2)N=C(N)N=C(N)C1c1ccc(Cl)c(Cl)c1", "note": "(configuration not stated)", "IFI": 2.94},
      {"compound": "N=C(NCCCc1ccccc1)c1cccc(C(=N)NCCCc2ccccc2)n1", "IFI": 1.47},
      {"compound": "Nc1nccc2ccc(-c3ccc(OCc4ccccc4)cc3)cc12", "IFI": 19.1},
      {"compound": "Cc1ccc(NC(=O)Nc2ccc(Cl)cc2)cc1-c1cccc(C(=O)Nc2ccc(F)cc2)c1", "IFI": 15.9},
      {"compound": "CCCNCc1ccc(-c2ccc(CN(CCOC)C(=O)c3cccc(C#N)c3)cc2)nc1", "IFI": 0.7},
      {"compound": "O=C(Nc1cc(C(F)(F)F)cc(C(F)(F)F)c1)c1cc(C(F)(F)F)cc(C(F)(F)F)c1", "IFI": 3.65},
      {"compound": "O=C(c1cc(C(=O)NC2CCCCC2)c(=O)n(C2CCCCC2)c1)c1cc(F)ccc1O", "IFI": 19.4},
      {"compound": "O=C(Nc1ccc([N+](=O)[O-])cc1)Nc1cc(C(F)(F)F)ccc1F", "IFI": 8.62},
      {"compound": "N=C(NCC1CC1c1ccccc1)c1cccc(C(=N)NCC2CC2c2ccccc2)n1", "note": "(configuration not stated)", "IFI": 5.65},
      {"compound": "Cc1cc(Nc2ccc(O)cc2)nc2cc(O)ccc12", "IFI": 3.85},
      {"compound": "CC(C)C1=C[C@H]2C[C@]3(C4OCCO4)[C@@H]4CC[C@@H](C)[C@H]4C[C@@]2(COCc2cccc(C#N)c2)[C@]13C(=O)OC(c1ccccc1)c1ccccc1", "IFI": 2.33},
      {"compound": "OC(CNc1ccnc(Nc2ccccc2)n1)c1ccc(C(F)(F)F)cc1", "note": "(configuration not stated)", "IFI": 8.08},
      {"compound": "Nc1cc(/C=C/c2ccc([N+](=O)[O-])o2)nc2ccccc12", "IFI": 16.7},
      {"compound": "COc1ccc2ncc(F)c(CCN3CC[C@@H](CNCc4nc5c(cc4C)SCC(=O)N5)C3)c2n1", "IFI": 5.83},
      {"compound": "COc1ccc(CNc2ncnc3c2[nH]c2ccc(F)cc23)cc1", "IFI": 17.2},
      {"compound": "O=C(NC1CCC(N2CCC(O)(c3ccc(F)cc3)CC2)CC1)c1cc2ccccc2[nH]1", "note": "(configuration not stated)", "IFI": 1.54},
      {"compound": "N=C(NCCCCC1CCCCC1)c1cccc(C(=N)NCCCCC2CCCCC2)n1", "IFI": 19.9},
      {"compound": "O=C(NC(Nc1ccc([N+](=O)[O-])cc1)C(Cl)(Cl)Cl)c1cccc(Cl)c1", "note": "(configuration not stated)", "IFI": 13.9},
      {"compound": "CC(c1cccc(Nc2nccc(-c3c(-c4cccc(NC(=O)c5c(F)cccc5F)c4)nn4ccccc34)n2)c1)S(C)(=O)=O", "note": "(configuration not stated)", "IFI": 6.31},
      {"compound": "O=C(/C=C/c1ccc(Cl)c(Cl)c1)NCCCCCCN1CCCN(C(=O)Nc2ccc(Cl)c(C(F)(F)F)c2)CC1", "IFI": 11.3},
      {"compound": "CCCCCCOc1ccc(C(=O)NCCCC2CCCN(CCCCCNC(=O)C=Cc3ccc(Cl)c(Cl)c3)C2)cc1", "note": "(configuration not stated)", "IFI": 6.87},
      {"compound": "O=S(=O)(Nc1cccc(CCN2CCCCC2CCN2CCCC2)c1)c1ccc(Oc2ccccc2)cc1", "note": "(configuration not stated)", "IFI": 17.5},
      {"compound": "O=C(Nc1ccc(F)cc1)c1cnc(N2CCN(c3ccncc3)CC2)c(Cl)c1", "IFI": 8.51},
      {"compound": "N=C(/N=C(/NCCCCCCN/C(=N/C(=N)NCc1ccc(Cl)c(Cl)c1)N1CCCCC1)N1CCCCC1)NCc1ccc(Cl)c(Cl)c1", "IFI": 18.8},
      {"compound": "N#Cc1cc(C(=O)c2cc(Cl)ccc2O)cn(-c2cccc(C(F)(F)F)c2)c1=O", "IFI": 7.44},
      {"compound": "Clc1ccc(/N=C(/NCCCCCCCN/C(=N\\c2ccc(Cl)cc2)Nc2ccc(Cl)cc2)Nc2ccc(Cl)cc2)cc1", "IFI": 17.1},
      {"compound": "O=C(Nc1ccc(C(=O)Nc2cccc(C3=NCCN3)c2)cc1)Nc1ccc(C2=NCCN2)cc1", "IFI": 3.57},
      {"compound": "c1ccc2cc(CNCCCN3CCN(CCCNCc4ccc5ccccc5c4)CC3)ccc2c1", "IFI": 11.7},
      {"compound": "N=C(N)c1ccc2[nH]c(SCc3ccccc3)nc2c1", "IFI": 0.94},
      {"compound": "NCC1CCCN1Cc1cccc(-c2cccc(-c3nc4cc(F)ccc4[nH]3)c2)c1", "note": "(configuration not stated)", "IFI": 5},
      {"compound": "COc1cc(NC(=O)Nc2ccc([N+](=O)[O-])cc2OC)c(OC)cc1Cl", "IFI": 1.83},
      {"compound": "CCCCCc1ccc(NC(=O)Nc2ccc(Cn3ncc(N4CCCNCC4)c(Cl)c3=O)cc2)cc1", "IFI": 9.09},
      {"compound": "O=C(N[C@H]1CCN(CCc2ccc(O[C@H]3CCNC3)c(F)c2)C1)c1ccc(Cl)c(Cl)c1", "IFI": 6},
      {"compound": "COc1ccc2ccccc2c1CCCCN1CCN(CC(c2ccc(F)cc2)N2CCC2)CC1", "note": "(configuration not stated)", "IFI": 18.4},
      {"compound": "CCCCNc1c(C(=O)OCC)c(C)nc2c1[nH]c1ccccc12", "IFI": 2.17},
      {"compound": "Fc1ccccc1C=NNc1ccnc2cc(Cl)ccc12", "IFI": 1.48},
      {"compound": "COc1ccc(C=NN=c2cc(C)[nH]c3ccc(C)cc23)c2ccccc12", "IFI": 7.09},
      {"compound": "CCN(CC)CCCC(C)N=c1cc(C=Cc2ccc([N+](=O)[O-])cc2)[nH]c2ccc(OC)cc12", "note": "(configuration not stated)", "IFI": 1.65},
      {"compound": "CCN(CC)CCCC(C)Nc1ccnc2ccc(OC)cc12", "note": "(configuration not stated)", "IFI": 0.73},
      {"compound": "O=C(Nc1ccc(Cl)cc1)c1cc(Cl)cc2nc(C(F)(F)F)[nH]c12", "IFI": 27.1},
      {"compound": "NC(=O)C1CCN(Cc2ccc(-c3ccc(-c4nc5cc(F)ccc5[nH]4)cc3)cc2)CC1", "IFI": 4.72},
      {"compound": "Cc1cc(=NN=Cc2ccc(Cl)cc2)c2ccccc2[nH]1", "IFI": 0.7},
      {"compound": "O=C(NC1CCC(N2CCN(c3cccc(C(F)(F)F)c3)CC2)CC1)c1cc2ccccc2[nH]1", "note": "(configuration not stated)", "IFI": 17.6},
      {"compound": "CN(Cc1cccc(F)c1)C1CCN(c2cc(NC(=O)c3ccc(F)cc3)ccn2)CC1", "IFI": 0},
      {"compound": "O=C(Nc1cccc(CN2CCCN(CCc3ccccc3)CC2)c1)c1ccc(Cl)c(Cl)c1", "IFI": 3.36},
      {"compound": "CCN(CC)CCCNc1ncc2c(-c3ccc(NC(=O)Nc4cc(C(F)(F)F)ccc4F)cc3)nn(C)c2n1", "IFI": 10.8},
      {"compound": "CN(C)c1ccc(CN2CCC(CNC(=O)c3cc(-c4cccc(F)c4)cs3)C2)cc1", "note": "(configuration not stated)", "IFI": 6.12},
      {"compound": "CN1CCN(CCNc2c3ccccc3nc3c2ccc2ccccc23)CC1", "IFI": 6.99},
      {"compound": "CCCOc1ccc(CNCCCCCCNCc2ccc(OCCC)c3ccccc23)c2ccccc12", "IFI": 15.6},
      {"compound": "CCC1(c2ccccc2)N=C(N)N(CCCc2ccccc2)C1=O", "note": "(configuration not stated)", "IFI": 7.14},
      {"compound": "Cc1ccc(NC(=O)c2cccc(C#N)c2)cc1-c1ccc(C(=O)Nc2ccncc2)cc1", "IFI": 24.6},
      {"compound": "CO/C(=C\\C=C\\c1cc2cc(Cl)c(Cl)cc2[nH]1)C(=O)NCCCNC12CC3CC(CC(C3)C1)C2", "IFI": 21.1},
      {"compound": "COc1ccccc1CCNc1nc(C)cc(N[C@@H](Cc2ccccc2)C(=O)NCc2cccs2)n1", "IFI": 9.76},
      {"compound": "CC(C)c1ccc(OCCCON2C(=N)N=C(N)NC2(C)C)cc1", "IFI": 6.34},
      {"compound": "CCn1c(-c2nonc2N)nc2c(-c3cccc(NC(=O)Nc4ccc(C(F)(F)F)cc4)c3)ncc(OCCCN)c21", "IFI": 19.1},
      {"compound": "Cc1cccc2nc(-c3cccc(-c4ccc(NC(=O)Nc5ccc(Cl)c(Cl)c5)cc4)c3)[nH]c12", "IFI": 7.07},
      {"compound": "CCCCCCCn1c(=N)n(CC(O)c2ccc(Cl)c(Cl)c2)c2ccccc21", "note": "(configuration not stated)", "IFI": 17.6},
      {"compound": "CCCCNc1cc(C)nc(NCc2ccccc2)n1", "IFI": 9.72},
      {"compound": "CCCCOc1ccc(C(=O)C(CCC(CNC(C)(C)C)C(=O)c2ccc(OCCCC)cc2)CNC(C)(C)C)cc1", "note": "(configuration not stated)", "IFI": 25.4},
      {"compound": "COc1cc2nc(C)nc(Nc3ccc(Cc4ccccc4)cc3)c2cc1OC", "IFI": 6.35}
    ]}
  ]
}
